# Source: PubChem BioAssay (National Center for Advancing Translational Sciences (NCATS))
# Rows were chosen to be rich in hits. Some 2.4% of all compounds tested hit in one or more screens of this group.
# Cruzain Triton: blocks cruzain activity in presence of Triton detergent; P25779; actives 0.43% (n = 200,000); AID 1478; Potency, µM, inactives show max response, negative = inhibition, actives largely listed as inhibitors; purified cruzain, Z-FR-AMC fluorescence, 0.01% Triton;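 further: plate controls were neutral wells for no effect and buffer without enzyme for full effect; nearly all actives have a fitted effect of over 40% in size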
# Target sequence (P25779 123-467 limits assumed): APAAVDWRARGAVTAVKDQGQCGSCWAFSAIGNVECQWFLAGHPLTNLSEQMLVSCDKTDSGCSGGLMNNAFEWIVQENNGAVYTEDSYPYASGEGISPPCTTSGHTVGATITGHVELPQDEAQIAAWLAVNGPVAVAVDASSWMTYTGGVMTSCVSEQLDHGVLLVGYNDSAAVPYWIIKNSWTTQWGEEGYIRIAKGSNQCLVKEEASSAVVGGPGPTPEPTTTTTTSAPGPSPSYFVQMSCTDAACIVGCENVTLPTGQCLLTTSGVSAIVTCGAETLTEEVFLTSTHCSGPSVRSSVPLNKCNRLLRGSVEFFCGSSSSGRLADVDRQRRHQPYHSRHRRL
#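 Purified cruzain (1.5 nM final) was preincubated with compounds for 15 min at room temperature in 100 mM sodium acetate pH 5.5, 5 mM DTT, 0.01% Triton X-100. Reaction started with 2 uM Z-FR-AMC; AMC fluorescence change over 60 s gave activity.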
# Cruzain noTriton: inhibitors of Trypanosoma cruzi cruzain without detergent. actives 2.3% (n = 200,000). purified cruzain, Z-FR-AMC fluorescence, no detergent. Potency, µM, for the others: max response, negative = inhibition, most hits filed as inhibitors. P25779;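 further: plate controls were enzyme without inhibitor for no effect and buffer without enzyme for full effect; nearly all actives have a fitted effect of over 40% in size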
#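 Purified cruzain at 1.5 nM, pre-incubated 15 min with compound at room temperature in 100 mM sodium acetate pH 5.5, 5 mM DTT, 0.00005% Triton X-100. Reaction started with 2 uM Z-FR-AMC; AMC fluorescence increase over 60 s gives rate.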
# Starred values were filed as active, the others as inactive; u = inconclusive. The call rests on the fitted dose curve; in most records, active means well fitted curve in the direction sought with a large enough effect; inconclusive means small, poorly fitted or top-dose-only effect, or another doubt; inactive means no such curve, though single readings can be large; an effect the other way counts as inactive or inconclusive. Potency means the concentration at half of the fitted maximal effect.
SMILES,Cruzain Triton,Cruzain noTriton
Cc1cc(=O)oc2c(O)c(O)ccc12,-12%,-19%
COc1ccc(/C=C/C(=O)Nc2nc3n(n2)C(c2ccc(F)cc2)C=C(c2ccccc2)N3)cc1 (stereo not drawn),-7%,15%
Cc1ccc(S(=O)(=O)c2cc3c(=O)n4ccccc4nc3n(Cc3ccco3)c2=N)cc1C,6%,-25%
COc1cc(CN(CC2CCCO2)C(=O)c2ccc(F)cc2)cc(OC)c1OC (stereo not drawn),2%,5%
COc1ccc(NC(=O)Cn2c(=O)n(Cc3ccco3)c(=O)c3sc4ccccc4c32)cc1Cl,-13%,25µM*
O=C(NCC#CCOCc1ccccc1)c1ccccc1,11µM*,13µM*
COc1ccccc1CC(=O)Nc1cc2oc3ccccc3c2cc1OC,3%,-24%
Cc1cccc(C2=NN(c3ccccc3)[C@@H](C(=O)N3CCOC3=O)[C@@H]2c2ccc([N+](=O)[O-])cc2)c1,3%,u
COc1ccccc1C(=O)Nc1ccc(C(=O)OCc2cc(=O)n3ccsc3n2)cc1,1%,5%
O=C(NCCCN1CCc2ccccc2C1)C1CCN(c2nnc(-n3cccc3)s2)CC1,25µM*,-24%
C[C@@]12C(=O)OC(=O)[C@]1(C)[C@H]1CC[C@@H]2O1,-2%,-2%
Cc1ccc(NC(=O)Cn2c(=O)n(Cc3nc(-c4ccccc4)no3)c(=O)c3cc4c(cc32)OCO4)c(C)c1,0%,-20%
Cc1ccc(-n2ncc3c(Nc4cccc(C(F)(F)F)c4)ncnc32)cc1C,1%,-8%
Cc1ccc(Nc2ncc(C(=O)N3CCN(c4cccc(Cl)c4)CC3)c3ccccc23)cc1Cl,-6%,7.9µM*
O=C(CSc1nnc(-c2ccccc2Cl)o1)N1CCCc2ccccc21,-8%,3%
C=Cc1c(C)c2cc3nc(cc4[nH]c(cc5nc(cc1[nH]2)C(C)=C5CCC(=O)O)c(CCC(=O)OC)c4C)[C@@]1(C)C3=CC=C(C(=O)OC)[C@H]1C(=O)OC (tested in a mixture with another compound),-16%,u
CN1CCN(S(=O)(=O)c2cccc(C(=O)Nc3sc4c(c3C(N)=O)CCCC4)c2)CC1,u,13µM*
Cc1nc(N)sc1-c1csc(N(C)c2ccc(O)cc2)n1,13µM*,5µM*
COC(=O)c1ccc(C(NC(=O)OCc2ccccc2)/C(=C/[C@@H](C)C(=O)NCc2ccc(-c3ccccc3)cc2)c2cccnc2)cc1 (stereo partly drawn),2%,-22%
O=C1CN(C(=O)COc2ccc(Cl)cc2)C(c2ccc(F)cc2)c2cc(Cl)ccc2N1 (stereo not drawn),-8%,u
O=C(CSc1nc(-c2ccccc2F)nc2nc[nH]c12)Nc1c(Cl)cc(Cl)cc1Cl,-4%,6.3µM*
O=C(NCc1ccccc1Cl)c1ccc(NC(=O)N2CCSc3ncccc32)cc1,-3%,u
CCc1nnc(NS(=O)(=O)c2ccc(NC(=S)NC(=O)/C=C/c3ccc(OC)cc3)cc2)s1,22µM*,-17%
COc1cc(NC(=O)CSc2ccc(-c3sc(-c4ccccc4)nc3C)nn2)cc(OC)c1,-3%,4%
Cc1ccccc1C(=O)N[C@H](C(=O)OCC(=O)c1ccc[nH]1)C(C)C,-12%,-16%
SMILES,Cruzain Triton,Cruzain noTriton
O=C(/C=C/c1ccco1)NC(=S)Nc1cccc([N+](=O)[O-])c1,-16%,32µM*
CCOc1ccc(Nc2oc(-c3ccc(COc4ccc(C)cc4)o3)nc2C#N)cc1,-4%,3.2µM*
CC1CC(C)CN(C(=O)c2ccc3c(=O)n(Cc4ccc5c(c4)OCO5)c(=S)[nH]c3c2)C1 (stereo not drawn),-3%,u
C=CCn1c(SCn2nnc3ccccc3c2=O)nc2scc(-c3cccs3)c2c1=O,4%,7.9µM*
CN1CCN(c2nc(C#N)cc(-c3ccccc3)n2)CC1,-22%,u
Cc1cc(C(=O)COC(=O)Cc2n[nH]c(=O)c3ccccc23)c(C)n1-c1ccc2c(c1)OCO2,-2%,25µM*
CC1=Nc2cc(C(=O)NCCc3ccc(Cl)cc3)ccc2Sc2ccc(C)cc21,-2%,10µM*
CCc1ccc2occ(CC(=O)Nc3c(C(=O)c4ccc(F)cc4)oc4ccccc34)c2c1,-1%,-13%
Cc1ccc(CNC(=O)c2cc3c(=O)n(C)c4ccccc4c3n2C)cc1,10%,u
Cc1c(CC(=O)NCCc2ccccc2F)c(=O)oc2c(C)c3occ(C(C)(C)C)c3cc12,-2%,2%
COc1ccc(Br)cc1CNC(=O)c1ccc2c(c1)N(Cc1ccc(C)cc1)CCS2,-5%,10µM*
Cc1nc(NCCc2ccccc2)c(C#N)c(C)c1[N+](=O)[O-],-10%,-1%
O=C(Nc1c(Cl)cccc1Cl)c1ccc(-c2ccccc2)cc1,1%,-9%
COc1ccc(C(=O)Nc2cccc(OC)c2)cc1,4%,0%
Cc1ccn2cc(-c3ccc(S(=O)(=O)N4CCOCC4)cc3)nc2c1,28µM*,u
Cc1cccc(C)c1NC(=O)CNC(=O)CCC(=O)c1cccs1,-2%,-5%
N#CC1(Cc2ccc([N+](=O)[O-])cc2)c2ccccc2C=CN1C(=O)c1ccccc1 (stereo not drawn),-3%,25µM*
CC[C@@H]1CN2CCc3cc(OC)c(OC)cc3[C@@H]2C[C@@H]1C[C@H]1NCCc2cc(OC)c(OC)cc21,0%,-3%
CCCCCCC(=O)N=Nc1c(O)[nH]c2ccc([N+](=O)[O-])cc12,-3%,25µM*
O=C(NCCCN1CCN(Cc2ccccc2)CC1)C1CCN(c2nnc(-n3cccc3)s2)CC1,-7%,-9%
COc1ccc(NC(=O)c2ccc3c(c2)c(C)c(C)n3Cc2ccc(F)cc2)cc1,1%,u
O=C(NCCc1cn2ccsc2n1)C1CCCCC1,-7%,13µM*
CC(C)(C)Nc1nc(N2CCCC2)nc(N2CCCC2)n1,3%,9%
CCOc1ccccc1-n1nnnc1SCC(=O)Nc1cc(C)on1,3%,1%
Cc1ccc(C)c(N2CCN(S(=O)(=O)c3ccc4[nH]c(=O)c(=O)[nH]c4c3)CC2)c1,-2%,19%
SMILES,Cruzain Triton,Cruzain noTriton
Nc1nonc1-c1nc2ccccc2n1CC(=O)N/N=C\c1ccc(-c2ccc(Cl)cc2)o1,-4%,4µM*
Cc1ccc(N2CC(C(=O)Nc3nnc(C)s3)CC2=O)cc1 (stereo not drawn),2%,8%
Cn1cccc1/C=C1\SC(=O)N(CC(=O)Nc2ccc(Cl)cc2)C1=O,-3%,u
Cc1cc(C(=O)Cn2nnc(-c3ccc(Cl)cc3)n2)c(C)n1-c1ccccc1,-3%,u
O=C(NCCc1ccccc1)c1cccs1,6%,-1%
CCc1ccc(CNC(=O)c2cnc3c(C)cccn3c2=O)cc1,-6%,u
O=C(Nc1ccccc1N1CCN(c2ccc(F)cc2)CC1)c1ccccc1,1%,u
COc1ccc(CNc2ncnc3ccc(-c4cccc(NS(C)(=O)=O)c4)cc23)c(OC)c1,-4%,3%
Cc1cccc(CNC(=O)c2ccc(C)c(-n3c(C)nc4cccnc43)c2)c1,-7%,17%
Cc1ccc(Cn2ccn(Cc3ccccc3C)c(=O)c2=O)cc1,-1%,7%
Cc1ccc(/C(O)=C2/C(=O)C(=O)N(CCN3CCOCC3)C2c2cccs2)cc1 (stereo not drawn),-3%,0%
CCOCCSc1nc2c(c(-c3cccs3)c1C#N)CC/C2=C/c1cccs1,-5%,16µM*
